The results in this text go back to PubChem BioAssay AID624331 (National Center for Advancing Translational Sciences (NCATS), 2012).

Results filed as inconclusive are left out. Values without a mark were called inactive. Activity calls are given as the source filed them. Calls come from the whole dose curve; as a rule, active = well fitted activation curve with a large enough effect; inconclusive = small, poorly fitted or top-dose-only effect; inactive = no such curve, though single readings can be large or run the other way.
Potency is the fitted concentration of half-maximal effect.

A short description of this test: qHTS assay for re-activators of p53 using a Luc reporter: Hit Validation with no p53 Expressed. For activity change, positive = activation: 0% is about no effect. Particulars: p53-null cells, luciferase reporter counter-screen; series mostly up to 46.1 µM; activity change, positive = activation: at the top concentration. The procedure, abridged: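 Counter-screen of primary hits in a cell line not transfected with p53, in Opti-MEM with 10% FBS; compounds at several concentrations (10 mM stock, 1:5; top 46.1 µM in well), 24 h at 37 deg C, 5% CO2. Luminescence read after 10 min with Amplite reagent.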
Consider `COc1ccc(C(C#N)N2N=C(c3ccccc3)CC2c2ccccc2)cc1OC` (stereo unspecified), for which the “activity change, positive = activation” value is -24.4%. The same measure, in the same setting: the same measure for `CC(=O)N1CCN(C(=O)COC(=O)COc2c(C)cc(C)cc2C)CC1`: 34.5%. For `Cc1ccccc1S(=O)(=O)Nc1nc2ccccc2nc1N1CCc2ccccc2C1`, the “activity change, positive = activation” value is 50.8%. The same measure, in the same setting: the value for `COc1ccc2c(=O)c(-c3nc(C)cs3)coc2c1` was -21.3%. Same read-out and setting: the value for `Cc1ccc(NC(=O)Nc2ccccc2)c(Br)c1` was -27.1%. On the same count and under the same terms, the same measure for `CCOc1ccc(-c2cnc3ccccc3n2)cc1`: -34.8%.

As for `C#CCOc1ccc(/C=C2\SC(=S)N(Cc3cccnc3)C2=O)cc1`, the “activity change, positive = activation” value was 23.1%. Take `Cc1ccnc(NC(=O)CCC2CCCCC2)c1`: the “activity change, positive = activation” value is 22.1%. Turning to `Cc1cc(C(=O)CSc2nnc(N)s2)c(C)n1Cc1cccs1`, the “activity change, positive = activation” value is -10.8%. Still for that read-out and setting: the value for `Cc1ccccc1Cn1nnc(-c2cccc(C(=O)O)c2)n1` was -24.8%; that for `COc1ccc(C(=O)Nc2nnc(C(F)(F)F)s2)cc1` was -57.8%.

As for `OCc1cc(Br)ccc1OCc1nc2ccccc2s1`, the “activity change, positive = activation” value is 32.1%.

For the molecule `O=C(N/N=C/C1C(c2ccccc2)C1(Cl)Cl)c1cccc(Cl)c1` (stereo unspecified), the “activity change, positive = activation” value is -39.2%. The same measure, in the same setting: the same measure for `COC(=O)c1ccc(-c2nc(-c3cccs3)no2)cc1`: -36%. The same measure, in the same setting: the same measure for `Cc1ccc(-c2nnc(N(C)C(=O)C3CCCO3)s2)cn1` (stereo unspecified): 5.59%. Consider `O=C(/C=C/c1ccccc1)NC1CCSC1=O` (stereo unspecified), for which the Potency is 16.4 µM (active).

Consider `COc1ccc(N2C(=O)CC(Cc3ccc(Br)cc3)C2=O)cc1` (stereo unspecified), for which the “activity change, positive = activation” value was -57.2%. On the same count and under the same terms, the same measure for `Cc1ccc2cc(CCNC(=O)c3ccco3)c(=O)[nH]c2c1C`: 82.1%.

As to `COc1cc(OC)cc(C(=O)NNC(=O)c2ccccn2)c1`, the “activity change, positive = activation” value was -11.2%. `O=C(Nc1ccc2ccccc2c1)c1ccc(Cl)cc1Cl`: the “activity change, positive = activation” value was -19.5%. Same read-out and setting: the value for `Nc1cccc(-c2nc3ccc(C(=O)c4ccccc4)cc3[nH]2)c1` was -22.3%.
